The text below walks through data of PubChem BioAssay.

Assay [1] can be described thus: compound effects on lung adenocarcinoma cell viability – A549, calcein-AM fluorescence, 48 h, basal, profiling panel (AID 1162). The note with it: higher = more signal.
Assay [2] in a line: compound effects on differentiated 3T3-L1 adipocyte viability – cell-based, 3T3-L1 adipocytes, calcein-AM fluorescence, 48 h, basal, profiling panel (AID 1163). The note with it: 3T3-L1 adipocytes viability, higher = more signal.
A short description of assay [3]: compound effects on hepatocellular carcinoma cell viability – HepG2, calcein-AM fluorescence, 48 h, basal, profiling panel (AID 1164). The note with it: higher = more signal.
Assay [4] in a line: compound effects on multiple myeloma cell viability – MM1S, calcein-AM fluorescence, 48 h, basal, profiling panel (AID 1165).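 Further: viability of MM1S multiple myeloma cells under basal unstimulated conditions.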 The settings on record: higher = more signal.
Assay [5] can be described thus: calcein-AM signal in unstimulated myeloma cells – cell-based, calcein-AM fluorescence, 48 h, PK04 Diversity Set, profiling panel (AID 1166).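 Further: cells grown under basal conditions without added stimulus.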 The settings on record: RPMI8226 myeloma viability, higher = more signal.
The nature of assay [6]: JC-1 mitochondrial signal, unstimulated HepG2 cells – cell-based, JC-1 fluorescence, 24 h, 100 nL compound, profiling panel (AID 1167). The settings on record: HepG2 mitochondrial potential, higher = more signal.
The nature of assay [7]: JC-1 mitochondrial signal, unstimulated adipocytes – cell-based, JC-1 fluorescence, 3T3-L1 adipocytes, 24 h, 100 nL compound, profiling panel (AID 1168). The note with it: JC-1 mitochondrial fluorescence, higher = more signal, called active from +8 up or from −8 down.
Assay [8] in a line: JC-1 mitochondrial signal, unstimulated myeloma cells – cell-based, JC-1 fluorescence, RPMI8226, 24 h, 100 nL compound, profiling panel (AID 1169). The settings on record: JC-1 mitochondrial potential fluorescence, higher = more signal.
The nature of assay [9]: JC-1 mitochondrial signal, unstimulated MM1S myeloma – cell-based, JC-1 fluorescence, 24 h, 100 nL compound, profiling panel (AID 1170). The settings on record: MM1S mitochondrial potential, higher = more signal.
The nature of assay [10]: resazurin metabolic signal in A549 cells – cell-based, resazurin fluorescence, 24 h, PK04 Diversity Set, profiling panel (AID 1171). The note with it: A549 viability, higher = more signal, called active from +8 up or from −8 down. Background: Resazurin is reduced to fluorescent resorufin, in cell work by metabolically active cells.

Active and inactive are the calls of the source.
Further: test concentration not given here.

Regarding `C=CC[C@@H]1C=C[C@H](ON=C2C[C@@H](O)[C@@H](O)[C@@H]3[C@@H]4C(=O)N(CC)C(=O)[C@@H]4CC[C@@H]23)[C@@H](CO)O1`, the z-score in [1] was -0.98; in assay [2], 1; in [3], 0.281; in [4], -1.44; in assay [5], -1.23; in assay [6], -0.495. Moreover, the z-score in [7] is 0.265 (inactive); in assay [8] it was 0.216; in [9] it was -0.354; in assay [10] it was -0.28 (inactive).
In the case of `CCOC(=O)[C@H](CC(C)C)NC(=O)CCC1CC(OC(=O)NCc2ccc3c(c2)OCO3)CC2(CCCC(COC(=O)NCc3ccccc3)O2)O1` (stereo not given in full), the z-score is -0.547 in [1]; -0.654 in [2]; -1.38 in [3]; -3.45 in [4]; -1.58 in assay [5]; -0.439 in assay [6]. Moreover, the z-score in assay [7] was 0.195 (inactive); in assay [8], 0.0575; in [9], 0.277; in [10], 1.06 (inactive).
Regarding `CC(CCN1CCc2nc(-c3ccccc3)c(-c3ccccc3)cc2C1)=NO[C@@H](C)c1cc(-c2c(C)cc(C)cc2C)no1`, the z-score in assay [1] is -0.826; in assay [2] it was 0.998; in [3] it was 0.321; in [4], -0.494; in assay [5], -1.25; in assay [6], 2.47. For the same molecule, the z-score in assay [7] was -1.15 (inactive); in assay [8], -0.535; in assay [9] it was -1.62; in assay [10], 0.235 (inactive).
For the molecule `CCOC(=O)CCN1C(=O)[C@H]2[C@H]3[C@H](O)[C@H](O)CC(=NOCC(C)C)[C@@H]3CC[C@H]2C1=O`, the z-score in [1] was -0.0819; in assay [2] it was 0.472; in assay [3] it was -0.194; in assay [4], 0.268; in [5] it was -0.706; in [6], -1.05. The z-score was -0.717 (inactive) in assay [7], 0.562 in assay [8], 0.104 in assay [9] and -0.237 (inactive) in [10].
As for `C[C@@H]1CC[C@H]2C(=O)OC(CN3C(=O)c4ccccc4C3=O)CN2[C@H]1c1ccc(Br)cc1` (stereo not given in full), the z-score in assay [1] was 0.0752; in assay [2], -0.0986; in assay [3], 0.182; in [4], 0.49; in assay [5] it was 0.447; in assay [6], 0.239. The z-score in assay [7] is -0.105 (inactive); in [8], -0.911; in [9], 1.67; in [10] it was 0.705 (inactive).
Turning to `CC(CCN1CCc2nc(-c3ccccc3)c(-c3ccccc3)cc2C1)=NO[C@H](C)c1cn([C@H](CO)Cc2ccccc2)nn1`, the z-score in assay [1] is 0.75; in assay [2], 0.23; in assay [3], 0.603; in assay [4], -1.31; in assay [5], 0.163; in assay [6], 2.57. Besides, the z-score was -1.49 (inactive) in assay [7], 1.02 in [8], 0.428 in assay [9] and -0.167 (inactive) in assay [10].
Turning to `CCN1C(=O)[C@H]2[C@H]3[C@H](O)[C@H](O)CC(=NO[C@H](C)c4cn([C@H](CO)Cc5ccccc5)nn4)[C@@H]3CC[C@H]2C1=O`, the z-score was 1.01 in [1]; -0.922 in [2]; 0.211 in assay [3]; -0.824 in assay [4]; 0.065 in assay [5]; -0.471 in [6]. Moreover, the z-score was -1.16 (inactive) in [7], 0.271 in [8], -0.343 in assay [9] and -1.13 (inactive) in assay [10].
Take `CCOC(=O)[C@H](Cc1ccccc1)NC(=O)CCC1CC(OC(=O)NCc2cccc3ccccc23)CC2(CCCC(COC(=O)NCc3ccc4c(c3)OCO4)O2)O1` (stereo not given in full): the z-score in assay [1] is 0.664; in assay [2] it was -0.171; in assay [3], 0.78; in [4], 0.505; in assay [5], -1.48; in [6] it was 0.561. Further, the z-score in assay [7] was 0.953 (inactive); in assay [8] it was -0.675; in [9] it was -0.239; in assay [10], -0.269 (inactive).
In the case of `O=C1[C@H]2[C@H]3[C@H](O)[C@H](O)CC(=NO[C@@H]4O[C@H](CO)[C@@H](O)[C@H](O)[C@H]4O)[C@@H]3CC[C@H]2C(=O)N1C1CCCCC1`, the z-score in assay [1] is 0.646; in assay [2], -0.235; in assay [3], 0.521; in assay [4] it was 0.547; in assay [5], 0.776; in [6], 1.09. For the same molecule, the z-score in [7] was -0.229 (inactive); in assay [8], 0.169; in [9] it was -1.25; in [10], -0.934 (inactive).
As to `CC(C)(C)N1C(=O)[C@H]2[C@@H]3C(=CC[C@H]2C1=O)C(=O)[C@H]1O[C@H]1[C@H]3O`, the z-score is -2.32 in assay [1]; -3.02 in [2]; -4.31 in [3]; -3.19 in assay [4]; -3.9 in assay [5]; 2.38 in [6]. Besides, the z-score in [7] is 2.29 (inactive); in assay [8], -0.787; in assay [9], -2.59; in assay [10], -3.43 (inactive).
For the molecule `CC(=O)OC[C@H]1O[C@@H](ON=C(C)C)[C@H](OC(C)=O)[C@@H](OC(C)=O)[C@@H]1OC(C)=O`, the z-score is -0.132 in assay [1]; 0.0138 in assay [2]; -0.179 in [3]; -0.0646 in assay [4]; -0.43 in assay [5]; -0.0132 in [6]. In addition, the z-score in assay [7] was -0.763 (inactive); in assay [8], 0.93; in assay [9], 0.35; in assay [10], -0.0264 (inactive).
For `CCOC(=O)[C@H](CC(C)C)NC(=O)CCC1CC(OC(=O)NCCc2ccc(F)cc2)CC2(CCCC(COC(=O)NCc3cccc(C(F)(F)F)c3)O2)O1` (stereo not given in full), the z-score in assay [1] was -0.366; in assay [2], -0.289; in assay [3] it was -0.581; in assay [4], -3.37; in assay [5] it was 0.277; in assay [6] it was -0.471. The z-score in [7] is -0.512 (inactive); in assay [8] it was 0.652; in assay [9], -0.0831; in [10], -0.209 (inactive).
In the case of `CC#CCOCCC=C1c2ccccc2[C@@H](OC)[C@@H]1C`, the z-score in [1] was 0.0337; in assay [2], 0.182; in assay [3] it was 0.788; in [4] it was -2.36; in assay [5], -0.234; in [6], -0.19. The z-score in assay [7] was -0.669 (inactive); in assay [8], -0.773; in assay [9], -0.831; in [10] it was 0.349 (inactive).
Regarding `CCOC(=O)[C@H](CC(C)C)NC(=O)CCC1CC(OC(=O)NCCc2ccc(F)cc2)CC2(CCCC(COC(=O)NCCCN3CCCC3=O)O2)O1` (stereo not given in full), the z-score in [1] is 0.332; in [2], -1.03; in [3] it was 0.0317; in [4], -0.528; in [5], -1.8; in assay [6], -0.556. The z-score in [7] was -0.139 (inactive); in assay [8] it was -0.912; in [9], 0.131; in assay [10], 0.601 (inactive).
